Consider 23 targets from the supplement of paper PMC10849652.

Targets with a hit are over-represented here; the source holds about 7,900 in all. About 0.6% of all pairs of compound and target were hits. Unmarked numbers belong to inactive results.

Sequence of UniProt O75822 (O75822 whole entry, looked up): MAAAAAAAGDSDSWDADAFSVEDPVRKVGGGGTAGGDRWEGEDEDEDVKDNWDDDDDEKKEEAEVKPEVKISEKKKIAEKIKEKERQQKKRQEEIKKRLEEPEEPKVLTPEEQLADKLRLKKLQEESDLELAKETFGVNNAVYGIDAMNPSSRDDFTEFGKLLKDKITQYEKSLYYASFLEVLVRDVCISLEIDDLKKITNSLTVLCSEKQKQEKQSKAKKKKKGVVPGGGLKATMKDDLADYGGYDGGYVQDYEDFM
Sequence of UniProt Q9BU89 (Q9BU89 whole entry, looked up): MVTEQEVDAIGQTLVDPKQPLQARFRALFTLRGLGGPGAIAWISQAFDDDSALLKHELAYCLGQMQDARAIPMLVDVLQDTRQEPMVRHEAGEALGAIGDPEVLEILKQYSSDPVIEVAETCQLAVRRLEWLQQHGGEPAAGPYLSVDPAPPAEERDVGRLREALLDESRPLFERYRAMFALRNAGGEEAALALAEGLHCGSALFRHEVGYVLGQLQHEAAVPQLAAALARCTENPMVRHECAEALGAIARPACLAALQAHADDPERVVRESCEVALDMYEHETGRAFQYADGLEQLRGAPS
Sequence of UniProt Q5QP82 (Q5QP82 whole entry, looked up): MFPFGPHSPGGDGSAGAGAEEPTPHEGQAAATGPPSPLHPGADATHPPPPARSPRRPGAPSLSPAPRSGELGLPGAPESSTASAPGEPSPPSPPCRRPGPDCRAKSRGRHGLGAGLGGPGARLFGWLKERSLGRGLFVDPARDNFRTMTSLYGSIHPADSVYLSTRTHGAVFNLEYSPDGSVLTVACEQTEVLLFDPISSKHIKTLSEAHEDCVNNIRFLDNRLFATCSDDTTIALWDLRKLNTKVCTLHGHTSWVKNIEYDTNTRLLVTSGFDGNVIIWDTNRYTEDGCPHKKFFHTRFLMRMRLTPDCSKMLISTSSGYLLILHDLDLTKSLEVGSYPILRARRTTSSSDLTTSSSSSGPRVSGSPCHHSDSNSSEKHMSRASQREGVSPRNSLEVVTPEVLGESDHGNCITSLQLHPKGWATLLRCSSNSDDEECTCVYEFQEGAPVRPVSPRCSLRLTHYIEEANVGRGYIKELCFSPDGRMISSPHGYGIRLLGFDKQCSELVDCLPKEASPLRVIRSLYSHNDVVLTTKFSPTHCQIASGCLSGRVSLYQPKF
Sequence of UniProt Q8IYI6 (Q8IYI6 whole entry, looked up): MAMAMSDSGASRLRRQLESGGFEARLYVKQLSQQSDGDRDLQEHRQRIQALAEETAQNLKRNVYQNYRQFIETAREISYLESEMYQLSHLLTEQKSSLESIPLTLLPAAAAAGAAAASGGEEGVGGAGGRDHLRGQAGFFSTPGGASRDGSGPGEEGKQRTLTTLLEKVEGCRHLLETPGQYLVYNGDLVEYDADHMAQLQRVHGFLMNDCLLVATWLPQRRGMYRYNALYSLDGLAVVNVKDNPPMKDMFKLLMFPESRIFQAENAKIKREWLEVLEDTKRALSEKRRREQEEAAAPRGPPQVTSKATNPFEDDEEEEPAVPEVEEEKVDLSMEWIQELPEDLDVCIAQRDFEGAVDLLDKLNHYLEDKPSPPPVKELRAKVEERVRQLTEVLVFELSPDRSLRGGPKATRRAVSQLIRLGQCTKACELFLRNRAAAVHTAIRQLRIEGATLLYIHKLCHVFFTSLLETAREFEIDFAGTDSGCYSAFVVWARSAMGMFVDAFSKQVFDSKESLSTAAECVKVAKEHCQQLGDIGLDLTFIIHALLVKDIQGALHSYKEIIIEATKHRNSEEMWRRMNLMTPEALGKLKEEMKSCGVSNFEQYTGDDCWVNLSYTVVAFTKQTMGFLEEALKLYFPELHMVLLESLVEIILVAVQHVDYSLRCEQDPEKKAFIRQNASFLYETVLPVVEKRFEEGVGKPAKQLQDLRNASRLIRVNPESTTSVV
Sequence of UniProt Q9NYP7 (Q9NYP7 whole entry, looked up): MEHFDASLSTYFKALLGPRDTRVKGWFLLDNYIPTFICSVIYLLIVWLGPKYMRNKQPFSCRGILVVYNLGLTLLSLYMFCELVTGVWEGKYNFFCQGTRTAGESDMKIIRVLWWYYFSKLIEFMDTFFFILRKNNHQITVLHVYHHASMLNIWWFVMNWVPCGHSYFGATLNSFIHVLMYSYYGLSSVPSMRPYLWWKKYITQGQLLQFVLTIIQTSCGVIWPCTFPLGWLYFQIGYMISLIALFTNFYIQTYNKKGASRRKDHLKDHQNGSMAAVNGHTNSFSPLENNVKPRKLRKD
Sequence of UniProt P98173 (P98173 whole entry, looked up): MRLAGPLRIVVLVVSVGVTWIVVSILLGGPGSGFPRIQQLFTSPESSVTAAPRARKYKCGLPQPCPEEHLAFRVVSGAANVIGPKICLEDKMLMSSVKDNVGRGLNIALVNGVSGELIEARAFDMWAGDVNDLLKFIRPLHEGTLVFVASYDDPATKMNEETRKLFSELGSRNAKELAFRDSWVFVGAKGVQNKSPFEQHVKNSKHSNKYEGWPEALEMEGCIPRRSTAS
Sequence of UniProt Q96GG9 (Q96GG9 whole entry, looked up): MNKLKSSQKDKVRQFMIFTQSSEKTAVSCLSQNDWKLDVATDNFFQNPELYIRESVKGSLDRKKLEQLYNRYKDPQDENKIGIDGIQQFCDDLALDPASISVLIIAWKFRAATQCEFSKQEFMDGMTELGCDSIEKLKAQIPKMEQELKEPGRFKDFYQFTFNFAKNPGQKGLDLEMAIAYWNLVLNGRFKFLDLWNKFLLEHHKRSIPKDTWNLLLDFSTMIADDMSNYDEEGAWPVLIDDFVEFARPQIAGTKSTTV
Sequence of UniProt Q9NZJ5 (Q9NZJ5 whole entry, looked up): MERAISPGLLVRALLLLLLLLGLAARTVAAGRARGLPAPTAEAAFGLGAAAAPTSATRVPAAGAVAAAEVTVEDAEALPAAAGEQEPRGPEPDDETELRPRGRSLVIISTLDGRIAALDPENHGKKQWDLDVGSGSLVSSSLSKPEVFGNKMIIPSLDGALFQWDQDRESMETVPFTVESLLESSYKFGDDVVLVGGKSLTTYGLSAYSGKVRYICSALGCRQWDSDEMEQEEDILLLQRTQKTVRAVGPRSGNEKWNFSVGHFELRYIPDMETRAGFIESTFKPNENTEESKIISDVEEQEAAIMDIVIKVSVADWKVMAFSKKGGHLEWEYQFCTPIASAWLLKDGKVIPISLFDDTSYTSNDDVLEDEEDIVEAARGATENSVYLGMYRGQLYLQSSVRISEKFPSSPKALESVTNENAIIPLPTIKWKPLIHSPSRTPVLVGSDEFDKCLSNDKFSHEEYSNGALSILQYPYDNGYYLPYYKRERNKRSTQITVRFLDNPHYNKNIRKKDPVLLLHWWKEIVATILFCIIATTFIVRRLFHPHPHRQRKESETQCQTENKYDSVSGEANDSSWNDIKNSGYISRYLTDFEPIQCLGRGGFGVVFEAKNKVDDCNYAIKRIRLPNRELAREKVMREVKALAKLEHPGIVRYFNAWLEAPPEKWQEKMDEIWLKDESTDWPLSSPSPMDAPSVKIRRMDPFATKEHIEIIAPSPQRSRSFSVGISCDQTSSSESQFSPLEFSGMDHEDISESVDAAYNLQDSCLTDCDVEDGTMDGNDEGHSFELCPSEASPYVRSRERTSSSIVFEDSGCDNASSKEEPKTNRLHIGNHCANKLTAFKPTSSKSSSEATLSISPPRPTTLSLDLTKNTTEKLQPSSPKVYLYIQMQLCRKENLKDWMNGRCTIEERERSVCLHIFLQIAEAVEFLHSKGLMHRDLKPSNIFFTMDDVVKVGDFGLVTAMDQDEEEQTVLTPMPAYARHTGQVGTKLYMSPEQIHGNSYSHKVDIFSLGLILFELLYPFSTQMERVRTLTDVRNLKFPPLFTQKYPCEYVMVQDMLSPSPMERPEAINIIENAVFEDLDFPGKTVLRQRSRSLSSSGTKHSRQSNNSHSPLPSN
Sequence of UniProt P68104 (P68104 whole entry, looked up): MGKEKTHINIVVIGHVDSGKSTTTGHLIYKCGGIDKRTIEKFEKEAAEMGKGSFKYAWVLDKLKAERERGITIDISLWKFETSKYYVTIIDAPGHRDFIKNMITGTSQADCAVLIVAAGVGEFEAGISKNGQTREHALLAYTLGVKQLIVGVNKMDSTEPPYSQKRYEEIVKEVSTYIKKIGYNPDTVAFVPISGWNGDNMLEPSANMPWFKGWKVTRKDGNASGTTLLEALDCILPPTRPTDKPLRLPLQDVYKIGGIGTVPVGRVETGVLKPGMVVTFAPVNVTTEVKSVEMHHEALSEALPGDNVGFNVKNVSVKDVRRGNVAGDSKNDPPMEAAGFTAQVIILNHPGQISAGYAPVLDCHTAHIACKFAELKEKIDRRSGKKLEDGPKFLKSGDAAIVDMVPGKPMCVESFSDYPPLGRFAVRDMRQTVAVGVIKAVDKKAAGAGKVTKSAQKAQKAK
Sequence of UniProt Q9UBM7 (Q9UBM7 whole entry, looked up): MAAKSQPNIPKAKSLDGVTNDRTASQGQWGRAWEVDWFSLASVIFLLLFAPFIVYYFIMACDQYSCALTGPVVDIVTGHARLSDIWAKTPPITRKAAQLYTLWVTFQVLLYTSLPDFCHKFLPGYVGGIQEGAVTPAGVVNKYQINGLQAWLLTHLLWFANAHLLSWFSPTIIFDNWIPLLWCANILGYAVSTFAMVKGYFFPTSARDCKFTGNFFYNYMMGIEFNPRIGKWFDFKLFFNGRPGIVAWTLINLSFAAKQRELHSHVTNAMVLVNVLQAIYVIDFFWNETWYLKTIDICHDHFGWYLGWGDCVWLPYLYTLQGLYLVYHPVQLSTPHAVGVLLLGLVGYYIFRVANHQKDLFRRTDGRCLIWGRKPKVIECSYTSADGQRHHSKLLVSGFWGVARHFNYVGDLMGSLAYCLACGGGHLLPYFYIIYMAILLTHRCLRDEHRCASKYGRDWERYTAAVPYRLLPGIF
Sequence of UniProt Q86YN1 (Q86YN1 whole entry, looked up): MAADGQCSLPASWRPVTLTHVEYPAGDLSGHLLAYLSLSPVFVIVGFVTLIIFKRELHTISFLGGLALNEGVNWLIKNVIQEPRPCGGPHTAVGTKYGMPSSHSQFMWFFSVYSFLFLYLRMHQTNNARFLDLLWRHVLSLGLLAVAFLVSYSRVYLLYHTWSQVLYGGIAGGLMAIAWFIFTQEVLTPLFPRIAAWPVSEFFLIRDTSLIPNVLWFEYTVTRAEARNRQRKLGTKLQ

Compound in this experiment: C/C(=N\NC(=O)C1=CC(=CC=C1)S(=O)(=O)N2CCOCC2)/C3=C(C=CC(=C3)Cl)O
Description: log2 fold change, soluble protein after heating vs DMSO (PISA); higher = thermal stabilisation; K562 cells, 10 uM, 30 min; active = over 0.2 and 3.5 SD of the protein, either way, in both replicates (recomputed). In short, it runs like this:
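Values are thermal stability changes relative to control samples and are taken from duplicates. They are stated as log2 fold changes. Before quantification by TMTpro 16plex LC-MS/MS with equalised channel sums, K562 cells at 2×10^6 cells/mL were treated with 10 μM compound for 30 min, heated in aliquots for 3 min across 48°C-58°C, pooled, extracted in PBS with 0.5% NP-40 at 4°C, and centrifuged at 21,000xg for 90 min to give the soluble supernatant.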
For the target EIF2AK3 (UniProt Q9NZJ5), the log2 fold change was 0.022.

Regarding DCUN1D1 (UniProt Q96GG9), the log2 fold change is 0.052. The figure for EIF3J isoform 2 (UniProt O75822) is -0.093; for DCAF10 (UniProt Q5QP82) it is 0.014. The figure for DENND10 (UniProt Q8TCE6) is -0.005; for EIF2AK1 (UniProt Q9BQI3) it is 0.006.

Consider FAM3A (UniProt P98173), for which the log2 fold change was 0.118. As to ELOVL5 isoform 2 (UniProt Q9NYP7), the log2 fold change is 0.117.

Turning to DEGS1 (UniProt O15121), the log2 fold change is 0.076.

Regarding DHCR7 (UniProt Q9UBM7), the log2 fold change was 0.041.

As for EIF4G3 isoform 3 (UniProt O43432), the log2 fold change is 0.01. Turning to EIF3J (UniProt O75822), the log2 fold change was -0.004. In the case of E2F4 (UniProt Q16254) it was -0.003; in that of DOHH (UniProt Q9BU89), -0.102; in that of ERLIN2 (UniProt O94905), -0.075. The figure for DPYSL2 (UniProt Q16555) is -0.104.

Consider ELAC1 (UniProt Q9H777), for which the log2 fold change is -0.068. In the case of EEF1A1 (UniProt P68104) it was 0.119. In the case of EHBP1L1 (UniProt Q8N3D4) it was 0.088.

Regarding EXOC8 (UniProt Q8IYI6), the log2 fold change was 0.144.

Turning to DYNC1I2 isoform 2 (UniProt Q13409), the log2 fold change is 0.155.

In the case of DTWD1 (UniProt Q8N5C7), the log2 fold change is 0.007. In the case of DOLPP1 (UniProt Q86YN1) it was 0.039.
